USP10 inh: inhibitors of human USP10 deubiquitinase; actives 1.1% (n = 47,000); Ubiquitin carboxyl-terminal hydrolase 10 (Homo sapiens), Q14694; inhibition, % at 20 µM; purified USP10, Ub-rhodamine fluorescence, 60 min; AID 1645856, 2021
USP8 block: inhibitors of human USP8 deubiquitinase | Ubiquitin carboxyl-terminal hydrolase 8 (Homo sapiens), P40818 | purified USP8, Ub-rhodamine cleavage fluorescence, 30 min | inhibition, % at 20 µM | actives 4.2% (n = 47,000) | AID 1645853, 2021
USP30 inh: inhibitors of human USP30 deubiquitinase. inhibition, % at 25 µM. purified USP30, Ub-rhodamine cleavage fluorescence. actives 5.3% (n = 47,000). Ubiquitin carboxyl-terminal hydrolase 30 (Homo sapiens), Q70CQ3
Target sequence (Q70CQ3 whole entry, looked up): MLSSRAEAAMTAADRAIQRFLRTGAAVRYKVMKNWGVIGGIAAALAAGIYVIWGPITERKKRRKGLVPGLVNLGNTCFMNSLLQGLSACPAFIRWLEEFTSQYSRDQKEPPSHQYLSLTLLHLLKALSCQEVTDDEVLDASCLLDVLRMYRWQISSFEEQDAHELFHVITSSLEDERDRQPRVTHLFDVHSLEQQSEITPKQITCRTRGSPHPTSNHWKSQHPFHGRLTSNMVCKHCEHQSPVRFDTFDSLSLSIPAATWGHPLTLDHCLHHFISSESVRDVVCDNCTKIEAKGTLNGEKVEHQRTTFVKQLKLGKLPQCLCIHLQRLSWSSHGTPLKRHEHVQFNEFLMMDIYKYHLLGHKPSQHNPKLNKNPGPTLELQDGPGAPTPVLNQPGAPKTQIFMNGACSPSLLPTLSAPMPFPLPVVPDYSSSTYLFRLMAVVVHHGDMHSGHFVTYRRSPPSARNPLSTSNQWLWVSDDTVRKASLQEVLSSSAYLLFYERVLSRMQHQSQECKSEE
USP28 block: inhibitors of human USP28 deubiquitinase | purified USP28, Ub-rhodamine cleavage fluorescence, 30 min | Ubiquitin carboxyl-terminal hydrolase 28 (Homo sapiens), Q96RU2 | AID 1645857, 2021 | actives 3% (n = 47,000) | inhibition, % at 25 µM
USP17 inh: inhibitors of human USP17 deubiquitinase. purified USP17, Ub-rhodamine cleavage fluorescence, 3 h. inhibition, % at 50 µM. actives 6.5% (n = 47,000)
Numbers without * were called inactive. This is a sample that favours compounds with a hit; in the whole collection about 14% have one here. Rule as the data show it: active = inhibition above about 30%; inactive = the rest.

COc1cccc(CNC(=O)C2Oc3ccccc3NC2=O)c1 (centres undefined) was read as USP10 inh 2, USP8 block 1, USP30 inh -10, USP28 block -2 and USP17 inh -1.
O=C(NCc1ccco1)c1ccc(Cn2c(SCc3ccccc3)nc3ccncc32)cc1 was read as USP10 inh 0, USP8 block 35*, USP30 inh 74*, USP28 block 72* and USP17 inh 88*.
O=C(Nc1ccc(-n2cccc2)cc1)c1ccc(Cl)cc1 was read as USP10 inh 0, USP8 block 18, USP30 inh 7, USP28 block 10 and USP17 inh -23.
`COCCN1C[C@H]2C[C@H](C(=O)Nc3ccc4c(c3)OCO4)[C@@H](C1)O2` gave USP10 inh 3, USP8 block 2, USP30 inh 5, USP28 block 0 and USP17 inh 0.
For CCn1cc(S(=O)(=O)NCc2cc(F)cc(F)c2)c2cccnc21 the results were USP10 inh 8, USP8 block 48*, USP30 inh -44, USP28 block 11 and USP17 inh 37*.
Screening COc1ccccc1S(=O)(=O)N1CCOC2(COc3ccccc3N(C)C2)C1 (centres undefined) returned USP10 inh 0, USP8 block 5, USP30 inh -7, USP28 block -5 and USP17 inh -5.
For N#Cc1ccc(Oc2nc(F)c(Cl)c3c2N(CC2CCCO2)CCS3(=O)=O)cc1 (centres undefined) the results were USP10 inh 5, USP8 block 71*, USP30 inh 4, USP28 block 9 and USP17 inh 47*.
`Cc1ccc2c(c1)-c1onc(C(=O)NCCc3c[nH]c4ccccc34)c1CO2` gave USP10 inh -1, USP8 block -14, USP30 inh -37, USP28 block 7 and USP17 inh 33*.
For COc1ccc(Cl)cc1Nc1ncnc2c1nnn2C the results were USP10 inh -4, USP8 block 4, USP30 inh 3, USP28 block 0 and USP17 inh 2.
For O=C(CSc1ncnc2c1oc1ccccc12)NCCc1ccccc1 the results were USP10 inh 7, USP8 block 3, USP30 inh 36*, USP28 block 15 and USP17 inh 64*.
Screening Cc1ccnc(Nc2nc(C)c(C(=O)NC3CCCC3)s2)c1 returned USP10 inh -1, USP8 block 24, USP30 inh -10, USP28 block 3 and USP17 inh 31*.
Screening CC(=O)N1CCc2cc(CNC(=O)Nc3cc(C)ccc3C)ccc21 returned USP10 inh -2, USP8 block -1, USP30 inh 67*, USP28 block 13 and USP17 inh 43*.
`O=C(Nc1cccc(F)c1)Nc1cccc(-c2nnc(-c3ccccc3)o2)c1` gave USP10 inh 32*, USP8 block 31*, USP30 inh 91*, USP28 block 72* and USP17 inh 89*.
Screening Cc1onc(-c2ccccc2)c1C(=O)NC(C)c1ccccn1 (centres undefined) returned USP10 inh 2, USP8 block -4, USP30 inh -1, USP28 block -6 and USP17 inh -11.
O=S1(=O)CCN(Cc2cccnc2)c2c(Oc3ccccc3)nc(F)c(Cl)c21 was read as USP10 inh -1, USP8 block 21, USP30 inh 11, USP28 block 13 and USP17 inh 16.
O=C(Nc1cccc(N2CCCS2(=O)=O)c1)c1cccc(C(F)(F)F)c1 was read as USP10 inh 0, USP8 block 0, USP30 inh -19, USP28 block -5 and USP17 inh -14.
CCn1c(=O)c(CCC(=O)NCc2ccc(OC)cc2)c(C)c2c(C)nn(-c3ccccc3C)c21 was read as USP10 inh 5, USP8 block 2, USP30 inh 77*, USP28 block 56* and USP17 inh 70*.

Bioassay records from PubChem.
